From the supplement of paper PMC4466140

What was measured:
Assay in all cases: SPOT peptide array binding signal intensity (averaged, normalized) (arbitrary units (background-subtracted, floor 0; scale differs between SH3 domains)); higher = stronger binding of the SH3 domain to the peptide
[1] = target: AgAbp1
Experimental: (§1)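 GST-tagged SH3 domains from S. cerevisiae (Sc), A. gossypii (Ag), C. albicans (Ca) and S. pombe (Sp) were incubated at 10 ug/ml overnight at 4 C on cellulose SPOT membranes carrying 292 synthetic 15-mer peptides mined from the S. cerevisiae proteome (cysteines replaced by serines). Binding was detected with anti-GST antibody, HRP secondary and chemiluminescence, quantified with Genespotter, and reported as normalized spot intensities averaged over biological replicates.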

[2] = target: AgBbc1
Experimental: as §1

[3] = target: AgBem1-D1
Experimental: as §1

[4] = target: AgBzz1-D1
Experimental: as §1

[5] = target: AgBzz1-D2
Experimental: as §1

[6] = target: AgCyk3
Experimental: as §1

[7] = target: AgFus1
Experimental: as §1

[8] = target: AgHof1
Experimental: as §1

[9] = target: AgHse1
Experimental: as §1

[10] = target: AgLsb1
Experimental: as §1

[11] = target: AgLsb4
Experimental: as §1

[12] = target: AgMyo5
Experimental: as §1

[13] = target: AgNbp2
Experimental: as §1

[14] = target: AgRvs167
Experimental: as §1

[15] = target: AgSho1
Experimental: as §1

[16] = target: AgSla1-D1-D2
Experimental: as §1

[17] = target: AgSla1-D3
Experimental: as §1

[18] = target: CaAbp1-D1
Experimental: as §1

[19] = target: CaAbp1-D2
Experimental: as §1

[20] = target: CaBbc1
Experimental: as §1

[21] = target: CaBem1-D1
Experimental: as §1

[22] = target: CaBzz1-D1
Experimental: as §1

[23] = target: CaBzz1-D2
Experimental: as §1

[24] = target: CaCyk3
Experimental: as §1

[25] = target: CaFus1
Experimental: as §1

[26] = target: CaHof1
Experimental: as §1

[27] = target: CaHse1
Experimental: as §1

[28] = target: CaLsb1
Experimental: as §1

[29] = target: CaLsb4
Experimental: as §1

[30] = target: CaMyo5
Experimental: as §1

[31] = target: CaNbp2
Experimental: as §1

[32] = target: CaRvs167
Experimental: as §1

[33] = target: CaRvs167-3
Experimental: as §1

[34] = target: CaSho1
Experimental: as §1

[35] = target: CaSla1-D1-D2
Experimental: as §1

[36] = target: CaSla1-D3
Experimental: as §1

[37] = target: ScAbp1
Experimental: as §1

[38] = target: ScBbc1
Experimental: as §1

[39] = target: ScBem1-D1
Experimental: as §1

[40] = target: ScBzz1-D1
Experimental: as §1

[41] = target: ScBzz1-D2
Experimental: as §1

[42] = target: ScCyk3
Experimental: as §1

[43] = target: ScFus1
Experimental: as §1

[44] = target: ScHof1
Experimental: as §1

[45] = target: ScHse1
Experimental: as §1

[46] = target: ScLsb1
Experimental: as §1

[47] = target: ScLsb2
Experimental: as §1

[48] = target: ScLsb3
Experimental: as §1

[49] = target: ScLsb4
Experimental: as §1

[50] = target: ScMyo3
Experimental: as §1

[51] = target: ScMyo5
Experimental: as §1

[52] = target: ScNbp2
Experimental: as §1

[53] = target: ScPex13
Experimental: as §1

[54] = target: ScRvs167
Experimental: as §1

[55] = target: ScSho1
Experimental: as §1

[56] = target: ScSla1-D1-D2
Experimental: as §1

[57] = target: ScSla1-D3
Experimental: as §1

[58] = target: SpAbp1-D1
Experimental: as §1

[59] = target: SpBbc1
Experimental: as §1

[60] = target: SpBzz1-D1
Experimental: as §1

[61] = target: SpBzz1-D2
Experimental: as §1

[62] = target: SpCyk3
Experimental: as §1

[63] = target: SpHof1
Experimental: as §1

[64] = target: SpHof1-2
Experimental: as §1

[65] = target: SpHof1-3
Experimental: as §1

[66] = target: SpHse1
Experimental: as §1

[67] = target: SpLsb1
Experimental: as §1

[68] = target: SpLsb4
Experimental: as §1

[69] = target: SpMyo1
Experimental: as §1

[70] = target: SpNbp2
Experimental: as §1

[71] = target: SpPex13
Experimental: as §1

[72] = target: SpRvs167
Experimental: as §1

[73] = target: SpSla1-D1-D2
Experimental: as §1

[74] = target: SpSla1-D3
Experimental: as §1

QQNRPLPQLPNRNNR
SPOT peptide array binding signal intensity [1]: 30 | SPOT peptide array binding signal intensity [2]: 585 | SPOT peptide array binding signal intensity [3]: 98.5 | SPOT peptide array binding signal intensity [4]: 73 | SPOT peptide array binding signal intensity [5]: 80 | SPOT peptide array binding signal intensity [6]: 102 | SPOT peptide array binding signal intensity [7]: 17 | SPOT peptide array binding signal intensity [8]: 938 | SPOT peptide array binding signal intensity [9]: 29 | SPOT peptide array binding signal intensity [10]: 148 | SPOT peptide array binding signal intensity [11]: 1970 | SPOT peptide array binding signal intensity [12]: ≤ 0 | SPOT peptide array binding signal intensity [13]: 0.5 | SPOT peptide array binding signal intensity [14]: 797 | SPOT peptide array binding signal intensity [15]: 2750 | SPOT peptide array binding signal intensity [16]: 1 | SPOT peptide array binding signal intensity [17]: ≤ 0 | SPOT peptide array binding signal intensity [18]: 32 | SPOT peptide array binding signal intensity [19]: 6 | SPOT peptide array binding signal intensity [20]: 1000 | SPOT peptide array binding signal intensity [21]: 26.5 | SPOT peptide array binding signal intensity [22]: 132 | SPOT peptide array binding signal intensity [23]: 90.5 | SPOT peptide array binding signal intensity [24]: 35 | SPOT peptide array binding signal intensity [25]: 74 | SPOT peptide array binding signal intensity [26]: 17 | SPOT peptide array binding signal intensity [27]: 49.2 | SPOT peptide array binding signal intensity [28]: 1.5 | SPOT peptide array binding signal intensity [29]: 4700 | SPOT peptide array binding signal intensity [30]: 4 | SPOT peptide array binding signal intensity [31]: 100 | SPOT peptide array binding signal intensity [32]: 1040 | SPOT peptide array binding signal intensity [33]: 1.75 | SPOT peptide array binding signal intensity [34]: 658 | SPOT peptide array binding signal intensity [35]: 738 | SPOT peptide array binding signal intensity [36]: 3.25 | SPOT peptide array binding signal intensity [37]: 62 | SPOT peptide array binding signal intensity [38]: 65 | SPOT peptide array binding signal intensity [39]: 9 | SPOT peptide array binding signal intensity [40]: 25 | SPOT peptide array binding signal intensity [41]: 21 | SPOT peptide array binding signal intensity [42]: 4 | SPOT peptide array binding signal intensity [43]: 22 | SPOT peptide array binding signal intensity [44]: 70.2 | SPOT peptide array binding signal intensity [45]: ≤ 0 | SPOT peptide array binding signal intensity [46]: 95 | SPOT peptide array binding signal intensity [47]: 36.5 | SPOT peptide array binding signal intensity [48]: 6550 | SPOT peptide array binding signal intensity [49]: 1180 | SPOT peptide array binding signal intensity [50]: ≤ 0 | SPOT peptide array binding signal intensity [51]: ≤ 0 | SPOT peptide array binding signal intensity [52]: 23 | SPOT peptide array binding signal intensity [53]: 1010 | SPOT peptide array binding signal intensity [54]: 1370 | SPOT peptide array binding signal intensity [55]: 6410 | SPOT peptide array binding signal intensity [56]: 383 | SPOT peptide array binding signal intensity [57]: 2 | SPOT peptide array binding signal intensity [58]: 17 | SPOT peptide array binding signal intensity [59]: 28 | SPOT peptide array binding signal intensity [60]: 450 | SPOT peptide array binding signal intensity [61]: 1.5 | SPOT peptide array binding signal intensity [62]: 123 | SPOT peptide array binding signal intensity [63]: 1520 | SPOT peptide array binding signal intensity [64]: 1990 | SPOT peptide array binding signal intensity [65]: 1170 | SPOT peptide array binding signal intensity [66]: 14 | SPOT peptide array binding signal intensity [67]: 82.8 | SPOT peptide array binding signal intensity [68]: 6900 | SPOT peptide array binding signal intensity [69]: 45.8 | SPOT peptide array binding signal intensity [70]: 20 | SPOT peptide array binding signal intensity [71]: 3.5 | SPOT peptide array binding signal intensity [72]: 2080 | SPOT peptide array binding signal intensity [73]: 333 | SPOT peptide array binding signal intensity [74]: 7
